Among all 320,000 compounds or so, about 3,100 (0.97%) were called active. The sample holds actives, similar compounds and a random draw of the others, so the mix is not that of the screen. A number with no mark means an inactive call.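 The calls were made as follows: active = mean replicate inhibition of at least 70% and a set share of replicates each scoring 70 or more; inconclusive = meets just one of the two criteria; inactive = fails both criteria.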
Biological target: Scavenger receptor class B member 1 (Mus musculus) (UniProt Q61009)
Experiment: mouse SR-BI DiI-HDL uptake blockers – ldlA[mSR-BI] cells, fluorescence, single point, primary screen (AID 488896);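 also: 0% = median of neutral control wells and 100% = median of positive control wells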
Details: ldlA[mSR-BI] CHO cells, 3 h, at 12.5 µM, stronger effect = higher value

Chain of Scavenger receptor class B member 1 (Mus musculus) (Q61009 whole entry, looked up): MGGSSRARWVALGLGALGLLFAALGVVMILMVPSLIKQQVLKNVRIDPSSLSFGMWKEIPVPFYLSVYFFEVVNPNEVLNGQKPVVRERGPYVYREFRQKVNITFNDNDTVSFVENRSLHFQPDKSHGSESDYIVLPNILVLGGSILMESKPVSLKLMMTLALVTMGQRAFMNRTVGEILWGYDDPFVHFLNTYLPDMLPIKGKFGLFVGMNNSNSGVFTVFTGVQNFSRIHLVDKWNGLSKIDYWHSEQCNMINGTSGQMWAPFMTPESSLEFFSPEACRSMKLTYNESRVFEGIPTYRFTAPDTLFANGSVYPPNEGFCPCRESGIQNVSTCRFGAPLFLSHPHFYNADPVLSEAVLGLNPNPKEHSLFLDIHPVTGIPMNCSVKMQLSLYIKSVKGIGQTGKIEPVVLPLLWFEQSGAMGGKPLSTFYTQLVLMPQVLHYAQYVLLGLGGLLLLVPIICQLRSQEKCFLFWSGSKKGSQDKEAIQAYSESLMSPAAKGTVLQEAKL

SMILES | inhibition
CCCN(CCC)S(=O)(=O)c1cc2c(cc1Br)CCN2C(=O)CC | 7.1%
CCn1c(SCC(=O)N/N=C/C=C/c2ccccc2[N+](=O)[O-])nnc1-c1ccccc1 | 14.2%
COc1cc(O)c2c(=O)c3c(O)c(O)ccc3oc2c1OC | 10.1%
COc1ccc(NC(=O)c2cc(-c3cc(OC)c(OC)c(OC)c3)nc3ccccc23)c(OC)c1 | 78.3% (active)
CC(C)C[C@H]1CN([C@@H](CC(C)C)CN2CCC[C@@H]2CN2C(=O)C(=O)NC[C@@H]2Cc2ccccc2)C(=O)C(=O)N1CCc1ccccc1 | 20.9%
Cc1ccc(NC(=O)c2ccc(S(=O)(=O)NCC3CCCO3)cc2)cc1C (stereo not drawn) | 51.6%
CCC(=O)Nc1sc(C(=O)Nc2ccccc2)c(C)c1C(=O)OC | 68.4%
CCCCC(=O)N/N=C(\C)CC(=O)Nc1cc(Cl)ccc1OC | 27.7%
COc1cc(OC)cc(-c2nnc(N(C)C(=O)c3ccncc3)s2)c1 | 45%
O=C(c1ccc2c(c1)C(=O)N(Cc1ccncc1)C2=O)N1CCN(S(=O)(=O)c2ccc(OC(F)(F)F)cc2)CC1 | -23.1%
Cc1cccc(NC(=O)c2sc(-c3ccccc3)nc2-c2ccc([N+](=O)[O-])cc2)c1 | 77.7% (active)
CCOc1ccc(NC(=O)c2ccc(NC(=O)COC(=O)c3ccc(NC(=O)CC#N)cc3)cc2)cc1 | 57.5%
COc1ccc(OC)c(NC(=O)c2cccc(S(=O)(=O)N3CCN(C(C)=O)CC3)c2)c1 | 10.1%
COc1ccc2nc(NC(=O)[C@@H]3CCCN3C(=O)c3cccs3)sc2c1 | 14.9%
O=C1CC[C@@H]2CC3(C[C@@H]4CCN1[C@H]24)Nc1cc([N+](=O)[O-])ccc1NC3=NC1CCCCC1 (stereo partly drawn) | 1.95%
Cc1cc2c(cc1C)NC1(C[C@H]3CCC(=O)N4CC[C@@H](C1)[C@@H]34)C(=NC(C)(C)CC(C)(C)C)N2 (stereo partly drawn) | -27.8%
CCOc1cc(NS(=O)(=O)c2ccc(OC)cc2)c(OCC)cc1NC(C)=O | -2.12%
CCOc1cc(NC(=O)c2ccco2)c(OCC)cc1NC(=O)COc1ccccc1 | 80.9% (active)
CCOc1cc(CN2CCN(C(=O)CC(C)C)CC2)ccc1OC | 1.83%
CC(=NNC(=O)c1ccncc1)c1ccc(Cl)c(Cl)c1 | 6.02%

SMILES | inhibition
COc1ccc(N2CCC(CNC(=S)Nc3c(C)cccc3C)C2)cc1 (stereo not drawn) | 80.7% (active)
Cc1cc(C(=O)CSc2nc(N)cc(=O)[nH]2)c(C)n1Cc1ccco1 | -21.5%
C/C(=N/NC(=O)c1ccc(NC(=O)c2ccc(F)cc2)cc1)c1ccccc1 | 88.8% (active)
COc1cc(/C=C/CNC[C@H]2O[C@@H](n3cnc(C(N)=O)n3)[C@H](O)[C@@H]2O)ccc1O | -8.12%
Cc1ncc(CO)c(/C=N/NC(=O)c2cccc(S(=O)(=O)N3CCCC3)c2)c1O | 84.8% (active)
Cc1nc2ccccc2c(C(=O)O)c1-c1ccccn1 | -15.2%
O=C1C=C(NS(=O)(=O)c2ccccc2)C(=O)c2ccccc21 | -17.2%
CC1CCCC(NC(=O)c2cc(S(=O)(=O)N3CCCCC3)ccc2Cl)C1C (stereo not drawn) | 11.2%
COc1ccc(/C=C2\SC(=N)N(c3ccc(F)cc3)C2=O)cc1 | 13.3%
CCOC(=O)C/C(C)=N\Nc1ccc([N+](=O)[O-])cc1[N+](=O)[O-] | -9.86%
CN(C)C(CNC(=O)c1cc2ccccc2o1)c1ccccc1 (stereo not drawn) | 6.69%
COc1ccc(Cl)cc1C=CC=Nc1ccc(S(N)(=O)=O)cc1 | -39.7%
O=C(NCCc1ccc(F)cc1)c1n[nH]c2ccccc12 | 22.1%
CN(C(=O)c1ccccn1)c1nnc(-c2ccccn2)s1 | -7.4%
Cc1ccc2c(O)c(Cc3ccccc3)c(=O)[nH]c2n1 | 7.66%
O=C1C(=O)N(c2ccccc2)C(c2ccccc2)C1c1ccccc1 (stereo not drawn) | 3.47%
CC(NC(=O)c1ccccc1)C(=O)OCC(=O)Nc1cccc(S(=O)(=O)N2CCCC2)c1 (stereo not drawn) | -1.56%
Cc1ccc(NC(=O)c2ccccn2)cc1S(=O)(=O)N1CCOCC1 | -25.4%
O=C(COC(=O)c1ccc(O)cc1O)NC(=O)c1ccccc1 | -38.7%
CCN(CC)S(=O)(=O)c1cccc(NC(=O)c2ccc(S(=O)(=O)N3CCCC3)cc2)c1 | 41.2%

SMILES | inhibition
O=c1oc2ccccc2c(=O)c2ccccc12 | -23.4%
CC(C)CN1CC(C)C(=O)N(c2ccccc2)C1=S (stereo not drawn) | -3.77%
COc1ccc(-c2nc3c(s2)CCc2onc(-c4ccc(OC)cc4)c2-3)cc1 | 75.1% (active)
Cc1cc(C(=O)CSc2nc(N)cc(=O)[nH]2)c(C)n1CCc1ccc(Cl)cc1 | 83.8% (active)
COc1ccc(CC(=O)NC(C)c2ccc(Cl)c(Cl)c2)cc1S(=O)(=O)N1CCOCC1 (stereo not drawn) | 4.63%
Cc1nc(N)nc(Cl)c1CCC1OCCO1 | -19.5%
CCN1CCN(c2c(Cl)cccc2NC(=O)c2ccc(Br)o2)CC1 | 33.7%
N#CCc1c[nH]c2ccc([N+](=O)[O-])cc12 | -13.4%
Cc1cc(C)cc(OCC(=O)Nc2ccc(N3CCOCC3)cc2N2CCOCC2)c1 | 45%
O=C(O)c1ccc(S(=O)(=O)c2ccccc2)s1 | -1.03%
CCC(=O)Nc1ccc(S(=O)(=O)NCC2CCCO2)cc1 (stereo not drawn) | 16.2%
Nc1ccc2c(c1)C(O)c1ccc(Cl)cc1-2 (stereo not drawn) | -14.5%
Cc1ccc(C)c(N2CCN(C(=O)CCCn3c(=O)c4cccn4c4cccnc43)CC2)c1 | 84.4% (active)
COc1ccc(Br)cc1/C=N/NC(=O)c1cccc(S(=O)(=O)N2CCOCC2)c1 | 81.8% (active)
CN(C)c1ccc(/C=N/Nc2cc(N3CCOCC3)nc(N3CCOCC3)n2)cc1 | 78.8% (active)
COc1cc2c(cc1CNC[C@H]1O[C@@H](n3cnc(C(N)=O)n3)[C@H](O)[C@@H]1O)OCO2 | -13.6%
CCC1CCCCN1C(=S)Nc1ccc(C(C)=O)cc1 (stereo not drawn) | -13.3%
Cc1ccc(S(=O)(=O)N2CCN(C(=O)COC(=O)c3c(C)cc(C)cc3C)CC2)c(C)c1 | 20.4%

From PubChem BioAssay AID488896 (Broad Institute, 2010)
